Source: PubChem BioAssay
A selection: hits, their analogues and other compounds. The true share with any hit is near 6.6%.
Beta apoptosis: blocks beta cell apoptosis | 0.8% of 300,000 active | AID 435005 | INS-1E cytokine-induced death, ATP luminescence, 48 h; percent of positive-control rescue, neutral wells zero | protection from apoptosis, % (concentration not given with the values);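 active means Every replicate reaches about 75%, or at least half do and their mean reaches it too, limit read from the data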;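 further: 0% = cytokine-treated negative control wells and 100% = positive control rescue; higher means more ATP so stronger rescue from cytokine killing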
GRIN3A LBD mod: modulates the human NR3A ligand-binding domain. Tm shift relative to glycine control, % at 25 µM. 2.5% of 340,000 active. NR3A LBD differential scanning fluorimetry, Tm shift; 0% = protein alone, 100% = glycine-bound protein. AID 1259313;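 active means melting temperature shift of at least 10% of the positive control shift, at one fixed dose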
Mdm2-MdmX inh: disrupts the human Mdm2-MdmX interaction. O15151+Q00987. SaOS-2 split-luciferase Mdm2/MdmX complementation, luminescence. inhibition, % at 8 µM. 3% of 330,000 active. AID 485346;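 active means inhibition of at least 50% at 8 µM in the primary screen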
Target sequence (O15151 whole entry, looked up): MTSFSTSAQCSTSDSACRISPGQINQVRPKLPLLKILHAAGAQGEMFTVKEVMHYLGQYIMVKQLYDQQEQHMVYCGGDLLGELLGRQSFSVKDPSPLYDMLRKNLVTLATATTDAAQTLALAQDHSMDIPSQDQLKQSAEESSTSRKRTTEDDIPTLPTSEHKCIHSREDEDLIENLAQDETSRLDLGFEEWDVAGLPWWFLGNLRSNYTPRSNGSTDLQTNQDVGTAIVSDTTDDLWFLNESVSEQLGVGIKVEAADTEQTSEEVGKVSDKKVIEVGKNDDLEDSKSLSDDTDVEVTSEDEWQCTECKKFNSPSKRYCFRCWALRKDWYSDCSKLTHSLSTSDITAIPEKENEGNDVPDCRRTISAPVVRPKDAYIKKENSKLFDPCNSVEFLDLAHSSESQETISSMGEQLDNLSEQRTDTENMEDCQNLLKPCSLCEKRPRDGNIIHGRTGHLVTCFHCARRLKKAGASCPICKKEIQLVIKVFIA
Target sequence (Q00987 whole entry, looked up): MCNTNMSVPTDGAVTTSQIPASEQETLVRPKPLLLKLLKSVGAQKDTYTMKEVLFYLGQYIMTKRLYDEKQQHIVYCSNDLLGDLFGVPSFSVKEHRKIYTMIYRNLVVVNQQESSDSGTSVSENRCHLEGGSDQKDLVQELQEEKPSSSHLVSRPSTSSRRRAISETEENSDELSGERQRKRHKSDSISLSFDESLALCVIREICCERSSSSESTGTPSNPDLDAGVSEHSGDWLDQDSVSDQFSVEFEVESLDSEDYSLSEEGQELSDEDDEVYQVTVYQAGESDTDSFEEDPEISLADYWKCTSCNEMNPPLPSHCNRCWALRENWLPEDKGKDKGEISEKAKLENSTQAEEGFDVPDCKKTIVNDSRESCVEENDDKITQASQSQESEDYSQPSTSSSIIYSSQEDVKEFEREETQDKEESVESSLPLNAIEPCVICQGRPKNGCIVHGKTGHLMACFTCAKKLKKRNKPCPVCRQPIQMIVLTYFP
Gli-Sufu antag: antagonists of Gli-Sufu signaling. Sufu-KO-LIGHT fibroblasts, Gli luciferase reporter luminescence. inhibition, % at 5 µM. 0.74% of 340,000 active. AID 588413;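 active means inhibition above about 55%, limit read from the data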;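 further: 0% = DMSO-treated cells and 100% = wells with medium but no cells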
MPTP inh: inhibitors of mitochondrial permeability transition pore; isolated mouse mitochondria, Ca2+ swelling absorbance, 30 min; inhibition, % at 10 µM; 1.4% of 360,000 active; AID 602449;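 active means inhibition of 50% or more, scaled per plate between neutral and stimulator controls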;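 further: 0% = DMSO wells given calcium and 100% = 1 mM EGTA wells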
CSC inhib: blocks cancer stem cells. cancer stem cell-like cells viability, luminescence. inhibition, % at 7.5 µM. 1.1% of 300,000 active; in the data active means inhibition above about 75%; tested in HMLE shEcad cells
MPTP counter: mitochondrial membrane potential, counter-screen. shares compounds with MPTP inh. isolated mitochondria, Rhodamine 123 fluorescence. inhibition, % at 10 µM. 78% of 5,000 active; in the data active means inhibition above about 22%;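 further: 0% = DMSO vehicle and 100% = positive control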
MPTP swell DR: dose response confirmation of mitochondrial permeability transition pore inhibitors; shares compounds with MPTP inh; 58% of 780 active; IC50, µM; isolated mitochondria swelling, absorbance; AID 651561; in the data active means IC50 below about 20 µM
MPTP counter DR: MPTP inhibitor counter-screen activity, dose response. AID 651564. isolated mitochondria counterscreen, fluorescence read-out. IC50, µM. shares compounds with MPTP inh. 49% of 780 active; in the data active means IC50 below about 80 µM
Active calls of the source: *; i = inactive; ? = inconclusive; . = not tested or not shown; ! = not active in a repeat.

SMILES	Beta apoptosis	GRIN3A LBD mod	Mdm2-MdmX inh	Gli-Sufu antag	MPTP inh	CSC inhib	MPTP counter	others
CN1CCN(CCCN2c3ccccc3Sc3ccc(C(F)(F)F)cc32)CC1	3	-4	41	-44	91*!	52	-20	MPTP swell DR=4.2*;MPTP counter DR=>80
COc1cc(C2c3cc4c(cc3OC(NNC(N)=S)C2C)OCO4)cc(OC)c1OC (stereo not drawn)	.	0	.	45	1	.	.
CSc1ccc(/C=N/Nc2nc(C)cc(=O)[nH]2)cc1	4	1	-9	-13	-2	-6	.
O=C(Nc1ccc(OC(F)(F)F)cc1)N1CCN(c2ccnc3cc(Cl)ccc23)CC1	68	7	22	37	96*	64	81*
COc1cc(CNc2ncnc3c2ncn3[C@H]2CN(Cc3cc(OC)c(OC)c(OC)c3)C[C@@H](CO)O2)cc(OC)c1OC	.	.	.	.	0	.	.
Cc1ccc2c(Cl)c(C(=O)N/N=C/c3cccn3C)sc2c1	11	-5	48	-51	2	50	.
Cc1ccc(CNC(=O)Nc2ccc(OC(F)(F)F)cc2)n1C	-4	2	-2	-1	2	10	.
Fc1ccc(CCNC(=S)Nc2ccc(F)cc2)cc1	0	19*	-24	-32	50*	-8	93*
O=C1CCC(=O)N1N1C(=O)C2C3c4ccccc4C(c4ccccc43)C2C1=O (stereo not drawn)	2	-2	5	34	0	7	.
Cc1ccccc1NC(=O)c1[nH]cnc1C(=O)NN	-3	0	-23	1	0	-8	.
COc1cc(NC(=O)Nc2cccc([N+](=O)[O-])c2)cc(OC)c1	3	29*	26	-3	98*	17	89*
O=C(NCc1ccc(F)cc1)c1cc(C2CCCCN2S(=O)(=O)Cc2ccccc2)on1 (stereo not drawn)	.	.	.	.	-1	.	.
COc1cc(C2SCC(=O)N2Cc2ccccc2)ccc1O (stereo not drawn)	-5	9	-15	1	0	-3	.
S=C(NCc1cccnc1)Nc1ccc(Cl)c(Cl)c1	-11	-5	15	-1	71*	-1	93*
O=C(Nc1nnc(S(=O)(=O)N2CCCCCC2)s1)c1ccc(Br)cc1	5	-2	30	16	60*	8	29*
O=[N+]([O-])c1ccc(O)c(CSc2nnnn2-c2ccccc2)c1	-2	-3	-6	11	78*	-10	93*
CC(=O)Nc1ccc(S(=O)(=O)N(C)c2ccc(OCC(=O)Nc3ccccc3C(C)=O)cc2)cc1	.	0	13	9	-2	.	.
O=c1cc(CO)oc(C(Nc2ccccn2)c2ccc(C(F)(F)F)cc2)c1O (stereo not drawn)	-6	0	7	-7	68*	-5	-14	MPTP swell DR=11*;MPTP counter DR=>80
O=[N+]([O-])c1ccc(NS(=O)(=O)c2ccc(Cl)c(Cl)c2)cc1	.	.	.	.	86*	.	102*
CCCNC(=O)Nc1ccc(NC(C)=O)cc1	-6	3	8	-4	1	-7	.
Oc1c(Cl)cc(Cl)cc1CNc1ccc(Br)cn1	-1	8	-108	-14	72*	?	83*
CN(C)CCCOc1nn(Cc2ccccc2)c2ccccc12	0	-1	-19	11	75*	58	-4
Cc1cc(NC(=O)Nc2ccc(Cl)c(Cl)c2)n(-c2ccccc2)n1	-7	-1	33	6	86*	8	87*
Cc1ccc(-n2nc3c(=O)n(CC(=O)NCCc4cccs4)nc(C)c3c2C)cc1	0	-2	32	-5	-1	1	.
COc1ccc(-c2coc3c(C(=O)NCC4CCOCC4)cccc23)c(C)c1	.	.	.	.	6	.	.
SMILES	Beta apoptosis	GRIN3A LBD mod	Mdm2-MdmX inh	Gli-Sufu antag	MPTP inh	CSC inhib	MPTP counter	others
COc1ccc(/C=N/NC(=O)c2cc(-c3ccccc3)nc3ccccc23)cc1O	11	7	8	-1	2	2	.
CC(NC(=O)Cc1ccc([N+](=O)[O-])cc1)c1ccc2c(c1)OCO2 (stereo not drawn)	2	0	-2	0	2	0	.
COC(=O)C1CCN(Cc2ccc(OCCCN3CCN(c4ccc([N+](=O)[O-])cc4)CC3)cc2)CC1	4	0	34	5	96*	26	82*
Cc1ccc(Cn2ncc3c(N4CCCC4)ncnc32)cc1	-4	0	9	-3	62*	-9	1	MPTP swell DR=>100;MPTP counter DR=>80
COCCn1c(SCC(=O)Nc2cccc(NC(C)=O)c2)nc2c([nH]c3ccccc32)c1=O	-1	-4	19	10	0	17	.
C=C(C)C1CC=C(C)/C(=N/NC(=O)c2cccs2)C1 (stereo not drawn)	3	0	-105	1	0	-2	.
Clc1cccc(Cl)c1CON/C=N/c1ncnc2sccc12	27	-34	18	1	69*	23	41*
O=[N+]([O-])c1ccc(NN=Cc2cccc3ccccc23)cc1	.	34*	.	6	89*	.	71*
CC(=O)Nc1ccc(NC(=O)CSc2nnc(-c3cc(C)[nH]n3)n2N)cc1	-1	-3	30	-13	-2	-9	.
CCOc1ccc(-c2c(C(=O)N/N=C/c3ccc(C)cc3)nnn2-c2nonc2N)cc1	-4	7	19	3	4	-4	.
CCc1nnc(NC(=S)Nc2ccccc2)s1	5	-11	-32	-31	4	-11	.
O=C(NCc1ccc(Cl)cc1)c1n[nH]c([N+](=O)[O-])c1Cl	-1	-4	-13	-23	76*	24	91*
Fc1ccc(NC(=S)SCc2ccc3c(c2)OCO3)cc1F	.	.	.	.	76*	.	94*
CC1(c2ccc(Cl)cc2)NC(=O)N(CC(=O)N2CCc3ccccc32)C1=O (stereo not drawn)	1	2	0	-4	0	-34	.
CC(Cc1cccs1)NC(=O)Nc1ccc([N+](=O)[O-])cc1 (stereo not drawn)	3	-5	-6	-22	86*	2	91*
Fc1ccc(NC(=S)Nc2cccc3ccccc23)cc1F	8	1	2	11	81*	37	98*
NC(=S)NNC(=O)Nc1ccc(Cl)c(Cl)c1	-10	6	-6	-2	72*	9	70*
CCOC(=O)c1c(NC(=O)CCNCc2ccco2)sc2c1CCC2	-7	-2	20	-10	.	10	.
O=C(c1cccc(S(=O)(=O)NCc2ccccc2)c1)N1CCN(c2ccccc2)CC1	0	1	37	8	-1	41	.
